Active and inactive are the calls of the source. The call rests on the fitted dose curve; in most records, active means well fitted curve in the direction sought with a large enough effect in the repeat runs; inconclusive means weak or mixed curves; inactive means flat fitted curve, though single readings scatter.

The assay is described as follows: qHTS assay to test for compound auto fluorescence at 460 nm (blue) in HEK293 cells (AID 720678). The following applies: blue autofluorescence 405/460 nm; series mostly up to 91.3 µM. Summed up: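 Blue read-out at excitation 405 nm and emission 460 nm follows overnight compound exposure of HEK293 cells at 37C in 5% CO2. Activity is given as auto fluorescence equivalency to triamterene.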
On the technique in general: In qHTS, concentration-response curves come from the screen itself.
On to `CCCCCCC(C)O` (stereo not drawn), for which the compound was classed as inactive.
`C1COCCN1`: the call was inactive.
On to `CCCCCC1C(=O)CCC1CC(=O)OC` (stereo not drawn), for which the call was inactive.
For the compound `O=Cc1ccccc1C=O`, the call was inactive.
With `OCCNCCO`, the call was inactive.
Turning to `CN(C)CCCN1c2ccccc2Sc2ccc(Cl)cc21`, the result was inactive.
In the case of `OC[C@H]1O[C@@H]2O[C@H]3[C@H](O)[C@@H](O)[C@@H](O[C@H]4[C@H](O)[C@@H](O)[C@@H](O[C@H]5[C@H](O)[C@@H](O)[C@@H](O[C@H]6[C@H](O)[C@@H](O)[C@@H](O[C@H]7[C@H](O)[C@@H](O)[C@@H](O[C@H]1[C@H](O)[C@H]2O)O[C@@H]7CO)O[C@@H]6CO)O[C@@H]5CO)O[C@@H]4CO)O[C@@H]3CO`, the call was inactive.
On to `Nc1ccc2c(c1)C(=O)c1ccccc1C2=O`, for which the compound was classed as inactive.
Take `O=C(O)CCCCCCCCCCCC(=O)O`: the call was inactive.
With `O=C(O)COCCN1CCN(C(c2ccccc2)c2ccc(Cl)cc2)CC1` (stereo not drawn), the call was inactive.
Then `COc1ccc(-c2coc3cc(O)cc(O)c3c2=O)cc1`, with “inactive”; and `CC(=O)Oc1c(C)c(C)c2c(c1C)CC[C@@](C)(CCC[C@H](C)CCC[C@H](C)CCCC(C)C)O2`, with “inactive”; and `C=C[C@@]1(C)CC(=O)[C@]2(O)[C@@]3(C)[C@@H](O)CCC(C)(C)[C@@H]3[C@H](O)[C@H](OC(C)=O)[C@@]2(C)O1`, with “inactive”.
Consider `C1CN(SSN2CCOCC2)CCO1`, for which the result was inactive.
Then `CCC(=O)O[C@H]1[C@H](O[C@@H]2[C@@H](C)[C@H](O[C@H]3C[C@@](C)(OC)[C@@H](O)[C@H](C)O3)[C@@H](C)C(=O)O[C@H](CC)[C@@](C)(O)[C@H](O)[C@@H](C)C(=O)[C@H](C)C[C@@]2(C)O)O[C@H](C)C[C@@H]1N(C)C`, with “inactive”; and `IC(I)I`, with “inactive”; and `CC1(C)NC(=O)N(c2ccc([N+](=O)[O-])c(C(F)(F)F)c2)C1=O`, with “inactive”.
Consider `CN1CCOCC1`, for which the call was inactive.
For `CC(=O)O[C@]1(C(C)=O)CC[C@H]2[C@@H]3C=C(C)C4=CC(=O)CC[C@]4(C)[C@H]3CC[C@@]21C` the value was “inactive”.
For `O=[Se](O)O` the value was “inactive”; for `C=C[Si](OCCOC)(OCCOC)OCCOC`, “inactive”; for `Cc1ccc(C)c(O)c1`, “inactive”.
Take `COc1cc([C@H]2Oc3cc([C@H]4Oc5cc(O)cc(O)c5C(=O)[C@@H]4O)ccc3O[C@@H]2CO)ccc1O`: the compound was classed as inactive.
On to `C=CC(C)(O)CCC=C(C)C` (stereo not drawn), for which the call was inactive.
With `Cc1ccc(C(C)(C)C)cc1`, the compound was classed as inactive.
Consider `Clc1ccc(Sc2cc(Cl)c(Cl)cc2Cl)cc1`, for which the result was inactive.
`O=C(O)c1ccc(O)cc1`: the outcome was inactive.
Consider `Cc1ccc(S(=O)(=O)NCl)cc1`, for which the result was inactive.
For `O=C(O)c1cc(=O)[nH]c(=O)[nH]1` the value was “inactive”; for `CC[C@]12CCCN3CCc4c(n(c5ccccc45)[C@@](O)(C(=O)OC)C1)[C@@H]32`, “inactive”.
In the case of `FC(F)(F)C(Cl)Br` (stereo not drawn), the outcome was inactive.
Then `NCCOCCO`, with “inactive”; and `CN(C)/N=N/c1nc[nH]c1C(N)=O`, with “inactive”.
For `CC1(C)C(C=C(Cl)Cl)C1C(=O)OCc1cccc(Oc2ccccc2)c1` (stereo not drawn) the value was “inactive”; for `Cc1cccc(Nc2ccccc2C(=O)O)c1C`, “inactive”; for `NCCN`, “inactive”.
Then `[O-]/[N+](=N\O)c1ccccc1`, with “inactive”; and `CC(=O)Oc1ccc(C(c2ccc(OC(C)=O)cc2)c2ccccn2)cc1`, with “inactive”.

Source of the values: PubChem BioAssay (Tox21).
